# Source: PubChem BioAssay AID652016 (National Center for Advancing Translational Sciences (NCATS), 2013)
# Results filed as inconclusive are left out. A call without a number means that no potency is given here. Activity calls are given as the source filed them. Calls follow the shape of the dose curve; as a rule, active = well fitted inhibition curve with a large enough effect; inconclusive = small, poorly fitted or top-dose-only effect; inactive = flat fitted curve, though single readings scatter.
# Molecular target: Luciferin 4-monooxygenase (Photinus pyralis) (UniProt P08659)
# Sequence (P08659 whole entry, looked up): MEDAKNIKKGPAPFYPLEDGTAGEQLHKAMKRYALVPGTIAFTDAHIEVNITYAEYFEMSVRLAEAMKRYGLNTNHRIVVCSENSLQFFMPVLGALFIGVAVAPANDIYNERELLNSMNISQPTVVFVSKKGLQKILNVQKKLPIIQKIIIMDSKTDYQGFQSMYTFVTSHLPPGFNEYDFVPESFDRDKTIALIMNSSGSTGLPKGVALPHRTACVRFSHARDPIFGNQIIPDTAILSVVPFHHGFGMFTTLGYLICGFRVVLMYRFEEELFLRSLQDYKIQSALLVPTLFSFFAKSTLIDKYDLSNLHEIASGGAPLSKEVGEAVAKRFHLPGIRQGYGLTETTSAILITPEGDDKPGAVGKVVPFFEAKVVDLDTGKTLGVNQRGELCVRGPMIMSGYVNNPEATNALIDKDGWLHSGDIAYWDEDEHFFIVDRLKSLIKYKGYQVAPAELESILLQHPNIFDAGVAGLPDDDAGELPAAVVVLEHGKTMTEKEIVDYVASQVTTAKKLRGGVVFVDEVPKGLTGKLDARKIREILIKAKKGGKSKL
# Assay: qHTS Assay for Inhibitors of Firefly Luciferase from the GSK Published Protein Kinase Inhibitor Set
# Conditions: purified firefly luciferase, luminescence inhibition; series mostly up to 57.5 µM
# Method in brief: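 Enzyme-level luminescence assay: compounds titrated (about 60uM down to 300pM) into substrate buffer (10uM ATP, 10uM D-luciferin, pH 7.5 Tris acetate with Mg, Tween-20, BSA), then 10nM firefly luciferase added; read after ~5 min.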
# Potency is read from the fitted curve at half-maximal effect.
row,Compound,Potency
1,COc1cc(N2CCN(C(C)C)CC2)ccc1Nc1nc(Nc2cccc3ncccc23)c2cc[nH]c2n1,inactive
2,Cc1ccc(Nc2ccnc(Nc3cccc(C(N)=O)c3)n2)cc1O,1.46 µM (active)
3,CS(=O)(=O)CCNCc1ccc(-c2ccc3ncnc(Nc4ccc(OCc5cccc(C(F)(F)F)c5)cc4)c3c2)o1,inactive
4,FC(F)(F)c1ccc(-c2nn3ncccc3c2-c2ccnc(Nc3ccc4c(c3)OCCO4)n2)cc1,inactive
5,COc1ccc2ncn(-c3cc(OC(C)c4ccccc4C(F)(F)F)c(C(N)=O)s3)c2c1 (stereo not drawn),inactive
6,COc1cccc(Nc2nccc(-c3cnn4ncccc34)n2)c1,inactive
7,Fc1cccc(COc2ccc(Nc3ncnc4sc(-c5cccs5)cc34)cc2Cl)c1,inactive
8,Fc1ccc(-c2nc3n(c2-c2ccncc2)CCS3)cc1,inactive
9,CCn1c(-c2nonc2N)nc2cnc(Oc3cccc(NC(=O)c4ccc(OCCN5CCOCC5)cc4)c3)cc21,inactive
10,COC(=O)c1ccc2c(c1)/C(=C/c1cc(Br)c(O)c(Br)c1)C(=O)N2,20.6 µM (active)
11,C#Cc1cccc(Nc2ncnc3ccc(OCCCCNCCS(C)(=O)=O)cc23)c1,inactive
12,O=C1NC(=O)C(c2cccc(Cl)c2)=C1Nc1ccc(Cl)c(C(=O)O)c1,inactive
13,COc1ccc2cc(-c3c(-c4ccncc4)nc(-c4ccc(S(C)=O)cc4C)n3C)ccc2c1 (stereo not drawn),inactive
14,NCc1ccc(-n2c(-c3nonc3N)nc3cnccc32)cc1,inactive
15,CN(C)CCCn1c(-c2nonc2N)nc2cnccc21,inactive
16,CS(=O)(=O)CCNCc1ccc(-c2ccc3ncnc(Nc4ccc(OCc5cccc(F)c5)c(C(F)(F)F)c4)c3c2)o1,inactive
17,Cc1ccc(C(=O)NC(C)C)cc1-c1ccc(C(=O)NCC2CC2)cc1,inactive

row,Compound,Potency
1,COC(=O)Nc1nc2ccc(Oc3ccc(NC(=O)Nc4cccc(Br)c4)cc3)cc2[nH]1,inactive
2,CC(Oc1cc(-n2cnc3ccc(OC4CCN(C)CC4)cc32)sc1C(N)=O)c1ccccc1Cl (stereo not drawn),inactive
3,COc1ccc(-c2ccncc2)cc1C(N)=O,inactive
4,O=S(=O)(CCOCc1ccc(-c2ccc3ncnc(Nc4ccc(OCc5cccc(F)c5)c(Cl)c4)c3c2)o1)c1ccccc1,inactive
5,CC1=C(C(=O)Nc2ccc3[nH]ncc3c2)C(c2ccc(Cl)c(Cl)c2)CC(=O)N1 (stereo not drawn),inactive
6,CC(Oc1cc(-n2cnc3ccc(OCC(O)CO)cc32)sc1C(N)=O)c1ccccc1Cl (stereo not drawn),inactive
7,Nc1ncnc2occ(-c3ccc(NC(=O)Nc4cc(C(F)(F)F)ccc4F)cc3)c12,inactive
8,COc1cc2ncnc(Nc3ccc4c(cnn4Cc4ccccc4)c3)c2cc1OC,inactive
9,NCc1ccc(-c2nc(-c3ccc(Cl)c(O)c3)c(-c3ccncc3)[nH]2)cc1,inactive
10,COc1cccc(-n2ncc3c(NN=Cc4ccc(C)cc4)ncnc32)c1,inactive
11,Cc1cc(O)cc(C)c1C=Cc1cncc(C(=O)OC(C)(C)C)c1,inactive
12,O=C1Nc2ccc(C(=O)c3ccco3)cc2/C1=C/c1cc(Cl)c(O)c(Cl)c1,18.3 µM (active)
13,Fc1ccc(Nc2nccc(-c3c(-c4ccc(C(F)(F)F)cc4)nn4ncccc34)n2)cc1F,inactive
14,COc1ccc2c(-c3ccnc(Nc4cccc(OC(F)(F)F)c4)n3)cnn2n1,inactive
15,CNC(=O)c1cc(-c2ccc(F)cc2)cc(-c2ccc(S(=O)(=O)N3CCCC3)cc2)c1N,inactive
16,O=C1NC(=O)C(c2ccc(Cl)cc2)=C1Nc1ccc(Cl)c(C(=O)O)c1,inactive
